Results published in PubChem BioAssay (NCATS).
Inconclusive results are not listed. Activity calls are given as the source filed them. Unless noted, calls follow the shape of the dose curve; as a rule, active = well fitted curve in the direction sought with a large enough effect; inconclusive = small, poorly fitted or top-dose-only effect, or another doubt; inactive = no such curve, though single readings can be large; an effect the other way counts as inactive or inconclusive.

How the values were obtained:
[1] = target: Lysosomal acid glucosylceramidase (Homo sapiens) (UniProt P04062); assay: Glucocerebrosidase-p2 (AID 348; in the data active = potency below about 10 µM; also: potency is read from the fitted curve at half-maximal effect); details: purified GBA, blue fluorogenic substrate, 40 min
Lysosomal acid glucosylceramidase (Homo sapiens), sequence (P04062 whole entry, looked up): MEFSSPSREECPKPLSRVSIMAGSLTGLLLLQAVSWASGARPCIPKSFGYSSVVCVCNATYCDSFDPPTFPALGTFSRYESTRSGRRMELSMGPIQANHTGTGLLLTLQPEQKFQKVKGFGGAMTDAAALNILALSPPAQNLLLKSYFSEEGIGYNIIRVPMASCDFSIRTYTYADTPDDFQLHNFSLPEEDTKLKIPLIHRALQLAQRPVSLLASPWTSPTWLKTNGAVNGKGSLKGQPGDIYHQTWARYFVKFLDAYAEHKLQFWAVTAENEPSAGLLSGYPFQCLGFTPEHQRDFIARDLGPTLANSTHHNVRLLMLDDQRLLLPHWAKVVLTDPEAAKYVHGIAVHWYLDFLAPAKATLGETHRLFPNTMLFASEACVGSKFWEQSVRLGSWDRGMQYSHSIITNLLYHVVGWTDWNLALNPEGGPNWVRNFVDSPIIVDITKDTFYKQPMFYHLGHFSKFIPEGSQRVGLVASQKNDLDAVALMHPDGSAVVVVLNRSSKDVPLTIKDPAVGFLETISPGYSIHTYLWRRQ
Procedure, shortened: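 Compounds titrated from 0.6 nM upwards against 0.2 nM enzyme in pH 5.9 citric acid/KH2PO4, taurocholate, tween-20; blue fluorogenic substrate 80 uM, 40 min room temperature, stopped and read Ex 365/Em 440 for AC50.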

[2] = target: Cytochrome P450 1A2 (Homo sapiens) (UniProt P05177); assay: p450-cyp1a2 (AID 410; calls by dose curve; also: potency is read from the fitted curve at half-maximal effect;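 as to activity change, negative = inhibition: -100% = full effect of reference inhibitor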); details: recombinant CYP1A2, luciferin-ME demethylation, luminescence; series mostly up to 57 µM
Cytochrome P450 1A2 (Homo sapiens), sequence (P05177 whole entry, looked up): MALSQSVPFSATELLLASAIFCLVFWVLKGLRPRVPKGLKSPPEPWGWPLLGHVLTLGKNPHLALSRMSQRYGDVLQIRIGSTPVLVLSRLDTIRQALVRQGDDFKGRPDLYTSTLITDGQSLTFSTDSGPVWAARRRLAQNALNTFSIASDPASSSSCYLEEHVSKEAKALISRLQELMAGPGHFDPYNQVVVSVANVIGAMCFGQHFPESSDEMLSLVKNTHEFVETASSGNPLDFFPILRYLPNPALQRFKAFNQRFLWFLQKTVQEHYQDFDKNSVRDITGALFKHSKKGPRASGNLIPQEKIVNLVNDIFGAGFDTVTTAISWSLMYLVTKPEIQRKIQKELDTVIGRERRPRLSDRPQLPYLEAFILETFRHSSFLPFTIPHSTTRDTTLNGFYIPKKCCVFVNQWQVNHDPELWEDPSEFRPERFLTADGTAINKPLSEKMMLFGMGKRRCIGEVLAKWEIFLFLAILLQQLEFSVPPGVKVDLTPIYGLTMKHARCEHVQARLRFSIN
Procedure, shortened: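 Luminescent readout of luciferin formed from Luciferin-ME by human CYP1A2; data normalized against complete inhibition by 57 uM furafylline. Enzyme 20nM, substrate 100uM at Km, 100mM KPO4 buffer, 60 min reaction at room temperature.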

[3] = target: Glucocorticoid receptor (Homo sapiens) (UniProt P04150); assay: GR-GFP Redistribution (AID 450;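 active = compounds whose dose series gives a full or clear partial fitted curve of increased nuclear translocation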; also: potency is read from the fitted curve at half-maximal effect); details: U2OS GR-GFP nuclear translocation, laser cytometry, 2 h
Glucocorticoid receptor (Homo sapiens), sequence (P04150 whole entry, looked up, the tested form may be a part): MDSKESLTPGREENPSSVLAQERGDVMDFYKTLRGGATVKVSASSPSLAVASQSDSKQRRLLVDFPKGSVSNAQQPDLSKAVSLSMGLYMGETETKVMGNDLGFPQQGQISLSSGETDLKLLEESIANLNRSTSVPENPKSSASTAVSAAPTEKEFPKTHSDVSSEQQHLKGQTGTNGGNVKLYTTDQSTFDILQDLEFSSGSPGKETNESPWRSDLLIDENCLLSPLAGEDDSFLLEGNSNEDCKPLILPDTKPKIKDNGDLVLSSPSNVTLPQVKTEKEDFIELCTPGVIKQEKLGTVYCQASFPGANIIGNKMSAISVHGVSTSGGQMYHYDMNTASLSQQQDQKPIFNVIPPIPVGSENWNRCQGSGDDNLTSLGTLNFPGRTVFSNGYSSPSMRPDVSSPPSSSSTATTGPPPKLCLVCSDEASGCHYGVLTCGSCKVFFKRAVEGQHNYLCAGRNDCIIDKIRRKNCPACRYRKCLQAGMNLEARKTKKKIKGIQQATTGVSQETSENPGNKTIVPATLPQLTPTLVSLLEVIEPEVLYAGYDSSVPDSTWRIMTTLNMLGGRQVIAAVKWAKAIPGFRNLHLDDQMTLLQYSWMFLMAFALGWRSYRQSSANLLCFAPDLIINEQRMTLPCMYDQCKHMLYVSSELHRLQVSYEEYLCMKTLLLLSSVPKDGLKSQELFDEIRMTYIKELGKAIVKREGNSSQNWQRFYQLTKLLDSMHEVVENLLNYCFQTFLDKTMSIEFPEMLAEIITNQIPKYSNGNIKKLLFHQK

[4] = target: Glucocorticoid receptor (Homo sapiens) (UniProt P04150); assay: GR-EFC Redistribution (AID 451; calls by dose curve; also: potency is read from the fitted curve at half-maximal effect); details: CHO-K1 GR-EFC translocation, beta-gal luminescence, 2 h
Procedure, shortened: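 CHO-K1 cells expressing nuclear EA and GR-ED fragments of b-gal; compounds titrated up to 46 uM final, 2 h at 37 C. GR nuclear translocation read as complemented b-gal luminescence after 1 h RT detection.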

[5] = target: 3',5'-cyclic-AMP phosphodiesterase 4B (Homo sapiens) (UniProt Q07343); assay: qHTS Assay for Inhibitors of PDE-IV (AID 607; active = well fitted activation curve with a large enough effect in the main read-out, with a control signal flat, not every such curve was filed as active; also: % of control where 0% means no effect); details: HEK293 ACTOne CNG channel cells, membrane potential fluorescence; series mostly up to 22.9 µM
3',5'-cyclic-AMP phosphodiesterase 4B (Homo sapiens), sequence (Q07343 whole entry, looked up): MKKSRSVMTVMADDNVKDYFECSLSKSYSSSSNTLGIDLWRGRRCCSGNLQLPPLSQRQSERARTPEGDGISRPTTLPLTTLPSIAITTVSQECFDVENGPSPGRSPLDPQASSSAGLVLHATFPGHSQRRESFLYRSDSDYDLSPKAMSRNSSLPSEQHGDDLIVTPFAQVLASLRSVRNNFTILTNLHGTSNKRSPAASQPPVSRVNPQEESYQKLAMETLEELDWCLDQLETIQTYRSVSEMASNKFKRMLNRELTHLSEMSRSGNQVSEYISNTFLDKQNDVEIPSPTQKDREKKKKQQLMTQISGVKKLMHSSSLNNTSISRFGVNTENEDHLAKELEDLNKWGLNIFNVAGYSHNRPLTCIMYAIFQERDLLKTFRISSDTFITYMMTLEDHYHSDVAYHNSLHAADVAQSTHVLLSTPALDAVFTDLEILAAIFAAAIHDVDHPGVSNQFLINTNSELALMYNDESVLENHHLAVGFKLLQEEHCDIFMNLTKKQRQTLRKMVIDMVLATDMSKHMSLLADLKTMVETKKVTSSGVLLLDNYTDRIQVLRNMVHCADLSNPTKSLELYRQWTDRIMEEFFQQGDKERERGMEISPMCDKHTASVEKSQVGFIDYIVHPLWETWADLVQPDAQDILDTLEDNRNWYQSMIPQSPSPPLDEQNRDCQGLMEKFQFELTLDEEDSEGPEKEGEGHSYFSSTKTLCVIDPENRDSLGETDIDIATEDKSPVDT
Procedure, shortened: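 ACTOne HEK293 cells carry a modified cAMP-gated CNG channel and express endogenous PDE4; plated 1000 cells/well, compounds up to 22.9 uM final. Membrane-potential dye fluorescence (ex 535/em 590) was read; parental cells received 10 uM forskolin + 100 uM RO 20-1724.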

[6] = target: Cytochrome P450 3A4 (Homo sapiens) (UniProt P08684); assay: qHTS Assay for Activators of Cytochrome P450 3A4 (AID 885); details: recombinant CYP3A4, Luciferin-PPXE luminescence, 60 min; series mostly up to 57.1 µM; also: nearly all actives have a fitted effect of over 65% in size; also: potency is read from the fitted curve at half-maximal effect
Cytochrome P450 3A4 (Homo sapiens), sequence (P08684 whole entry, looked up): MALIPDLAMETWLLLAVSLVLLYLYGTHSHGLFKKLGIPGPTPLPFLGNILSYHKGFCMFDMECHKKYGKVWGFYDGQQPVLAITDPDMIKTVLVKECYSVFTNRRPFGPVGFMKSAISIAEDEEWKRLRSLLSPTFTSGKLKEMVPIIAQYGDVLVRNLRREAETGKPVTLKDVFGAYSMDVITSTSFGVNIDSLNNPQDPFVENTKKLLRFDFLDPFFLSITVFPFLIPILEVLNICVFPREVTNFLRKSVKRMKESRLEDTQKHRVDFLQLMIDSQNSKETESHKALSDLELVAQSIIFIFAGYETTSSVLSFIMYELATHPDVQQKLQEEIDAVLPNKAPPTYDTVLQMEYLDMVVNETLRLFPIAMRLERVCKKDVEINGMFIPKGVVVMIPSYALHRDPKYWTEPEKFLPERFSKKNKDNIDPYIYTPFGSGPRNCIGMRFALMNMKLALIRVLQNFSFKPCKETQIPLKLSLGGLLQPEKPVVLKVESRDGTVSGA
Procedure, shortened: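 20nM CYP3A4 + 25uM Luciferin-PPXE (=KM), 200mM KPO4; cpd 10 min RT; NADPH regen, 60 min RT; stop w/ detection buffer, 20 min; luminescence. Normalized to 57 uM ketoconazole.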

[7] = qHTS Assay for Lipid Storage Modulators (AID 1519; calls by dose curve); details: Drosophila S3 cells, BODIPY lipid droplet/cell ratio, laser cytometry, cells loaded with oleic acid; for activity change, negative = inhibition: at 57.5 µM (top of the series)
Procedure, shortened: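 Cells seeded at 5,000 per well were treated with compounds over a concentration series and loaded with oleic acid (400 uM, as added). Lipid droplet fluorescence (488 nm excitation, 500-530 nm channel) was read by laser-scanning cytometry and normalized to 20 uM Triacsin C.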

[8] = target: Dual specificity protein kinase CLK4 (Homo sapiens) (UniProt Q9HAZ1); assay: qHTS Assay for Inhibitors of CDC-like Kinase 4 (Kinase-Glo Assay) (AID 1770); details: recombinant Clk4, Kinase-Glo ATP depletion luminescence; series mostly up to 66.7 µM; also: nearly all actives have a fitted effect of over 65% in size; also: potency is read from the fitted curve at half-maximal effect
Dual specificity protein kinase CLK4 (Homo sapiens), sequence (Q9HAZ1 whole entry, looked up): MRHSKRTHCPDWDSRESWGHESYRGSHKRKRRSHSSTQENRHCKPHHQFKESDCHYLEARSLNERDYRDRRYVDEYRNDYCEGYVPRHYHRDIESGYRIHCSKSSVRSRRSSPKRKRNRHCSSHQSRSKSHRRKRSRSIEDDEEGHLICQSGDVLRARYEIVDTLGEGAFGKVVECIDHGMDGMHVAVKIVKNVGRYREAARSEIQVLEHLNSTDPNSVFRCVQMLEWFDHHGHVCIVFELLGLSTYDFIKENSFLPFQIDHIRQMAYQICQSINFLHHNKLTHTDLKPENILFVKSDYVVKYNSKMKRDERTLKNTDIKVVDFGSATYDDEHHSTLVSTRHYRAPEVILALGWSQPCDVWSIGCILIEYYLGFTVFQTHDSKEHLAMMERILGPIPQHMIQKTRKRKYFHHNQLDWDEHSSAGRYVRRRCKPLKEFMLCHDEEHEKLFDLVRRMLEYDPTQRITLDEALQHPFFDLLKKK
Procedure, shortened: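 Substrate mix (RS peptide 100 uM, ATP 1 uM) dispensed, compound pinned in, then Clk4 added to 25 nM final. Incubated 4.5 h at RT; Kinase-Glo reagent added, luminescence read after 5 min.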

[9] = target: Dual specificity protein kinase CLK4 (Homo sapiens) (UniProt Q9HAZ1); assay: qHTS Assay for Inhibitors of CDC-like Kinase 4 (ADP-Glo Assay) (AID 1771); details: recombinant CLK4, ADP-Glo luminescence; series mostly up to 80 µM; also: nearly all actives have a fitted effect of over 70% in size; also: potency is read from the fitted curve at half-maximal effect
Procedure, shortened: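 Luminescence from ADP-Glo reports ADP produced by 25 nM Clk4 acting on 100 uM RS repeat peptide with 1 uM ATP over 1 hr at room temperature; residual ATP is depleted before ADP is converted to ATP for detection.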

[10] = target: Dual specificity protein kinase CLK4 (Homo sapiens) (UniProt Q9HAZ1); assay: qHTS Assay for Inhibitors of CDC-like Kinase 4 (ADP-FP Assay) (AID 1795); details: Transcreener ADP fluorescence polarization; series mostly up to 50 µM; also: nearly all actives have a fitted effect of over 60% in size; also: potency is read from the fitted curve at half-maximal effect
Procedure, shortened: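 Clk4 6.25 nM; RS peptide 100 uM; ATP 1 uM; 25 mM Tris pH 7.5, 10 mM MgCl2; 1 h reaction. ADP detected via antibody/orange tracer FP displacement; TG003 positive control.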

[11] = target: Ubiquitin carboxyl-terminal hydrolase 1 (Homo sapiens) (UniProt O94782); assay: Inhibitors of USP1/UAF1: Pilot qHTS (AID 504865); details: purified USP1/UAF1, Ub-rhodamine cleavage fluorescence; series mostly up to 54.9 µM;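 also: rhodamine fluorescence freed from ubiquitin-rhodamine substrate followed over time; top concentration of the series differs between compounds; % is scaled to controls: 0 for no effect and ±100 for the full control effect; nearly all actives have a fitted effect of over 35% in size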
Ubiquitin carboxyl-terminal hydrolase 1 (Homo sapiens), sequence (O94782 whole entry, looked up): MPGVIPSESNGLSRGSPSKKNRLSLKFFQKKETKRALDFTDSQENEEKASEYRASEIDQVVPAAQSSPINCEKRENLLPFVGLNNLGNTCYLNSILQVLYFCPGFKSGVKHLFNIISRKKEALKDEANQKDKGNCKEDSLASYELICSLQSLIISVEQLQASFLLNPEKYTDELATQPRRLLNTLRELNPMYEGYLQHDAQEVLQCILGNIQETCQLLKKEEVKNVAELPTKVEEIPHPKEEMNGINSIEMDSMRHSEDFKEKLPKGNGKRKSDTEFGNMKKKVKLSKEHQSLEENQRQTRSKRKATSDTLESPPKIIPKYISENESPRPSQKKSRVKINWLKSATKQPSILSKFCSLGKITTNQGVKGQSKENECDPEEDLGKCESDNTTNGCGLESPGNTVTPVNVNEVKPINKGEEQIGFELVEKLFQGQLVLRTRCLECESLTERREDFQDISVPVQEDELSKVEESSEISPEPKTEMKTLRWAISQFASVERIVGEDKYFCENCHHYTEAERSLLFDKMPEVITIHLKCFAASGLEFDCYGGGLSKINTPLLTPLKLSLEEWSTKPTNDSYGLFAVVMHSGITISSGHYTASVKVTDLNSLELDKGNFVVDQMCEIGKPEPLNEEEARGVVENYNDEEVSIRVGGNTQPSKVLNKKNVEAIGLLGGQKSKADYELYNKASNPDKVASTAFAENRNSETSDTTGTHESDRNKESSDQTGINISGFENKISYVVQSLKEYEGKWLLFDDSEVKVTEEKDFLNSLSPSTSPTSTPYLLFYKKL
Procedure, shortened: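 In 50mM HEPES pH 7.8 containing 0.5mM EDTA, 1mM TCEP, 0.1 mg/ml BSA and 0.01% Tween-20, 1nM USP1/UAF1 is exposed to compound for 15 min, then Ub-Rho (150nM final) is added and fluorescence is read over time.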

[12] = qHTS Assay for Identification of Small Molecule Agonists for Hypoxia Response Element Signaling Pathway (AID 914; active = well fitted activation curve with a large enough effect in the signal ratio, with a control signal flat, not every such curve was filed as active; the % refers to the signal ratio; also: potency is read from the fitted curve at half-maximal effect; as to activation: % of control where 0% means no effect); details: ME-180 HRE-bla reporter, beta-lactamase ratio, CoCl2, 17 h; activation: stronger effect = higher value
Procedure, shortened: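 Positive modulation of EC50 CoCl2-induced hypoxia response element signaling is measured in ME-180 cells with a beta-lactamase reporter. Compounds are titrated, incubation runs 17 hours, and %Activity derives from the blue/green ratio.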

[13] = AP1 Signaling Pathway (AID 357; active = well fitted curve in either direction with a large enough effect, not every such curve was filed as active; also: % is scaled to controls: 0 for no effect and ±100 for the full control effect); details: ME-180 AP-1-bla reporter, EGF-induced, beta-lactamase ratio, 5 h; at 7.69 µM (top of the series) unless noted
Procedure, shortened: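 AP-1-bla ME-180 cells with beta-lactamase reporter under AP-1 response element, stimulated with EC50 EGF; compounds titrated, 5 hours at 37 degrees Celsius. CCF4 read at 460/530 nm ratio; positive and negative modulators judged by AC50.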

[14] = Stat Signaling Pathway (AID 446; active = well fitted curve in either direction with a large enough effect, not every such curve was filed as active;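 also: ME-180 cervical cancer cells given 40 pM IL-6 alongside compound; SIE-controlled beta-lactamase reporter measured as 460/530 nm FRET emission ratio; % is scaled to controls: 0 for no effect and ±100 for the full control effect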); details: ME-180 SIE beta-lactamase reporter, IL-6 stimulated, 5 h; at 7.69 µM (top of the series) unless noted
Procedure, shortened: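 ME-180 SIE-bla cells; overnight plating; cpd + IL-6 40 pM, 5 h, 37 C; LiveBLAzer 2.5 h RT; 460/530 nm emission ratio. Normalized to 300 pM IL-6 and 125 nM JAK inhibitor controls.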

[15] = target: Mitogen-activated protein kinase 10 (Mus musculus) (UniProt Q61831); assay: JNK3 AlphaScreen Assay (AID 530; active = well fitted curve in either direction with a large enough effect, not every such curve was filed as active;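 also: kinase came from lysate of stimulated human HepG2 cells; signal reports phosphorylation of biotinylated GST-cJun 1-79 at Ser73 with 10 µM ATP; % is scaled to controls: 0 for no effect and ±100 for the full control effect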); details: JNK3 lysate, c-Jun phosphorylation; series mostly up to 57.1 µM
Procedure, shortened: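 Pre-activated (IL-1β/TNFα) JNK3 in HepG2 lysates phosphorylates biotin-GST-cJun(1-79), 10 uM ATP; anti-phospho-cJun(Ser73) AlphaScreen read at room temperature, pH 7.6 Tris buffer. Compounds pre-incubated 15 min as titrations.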

[16] = NFAT Signaling Pathway (AID 444; active = well fitted curve in either direction with a large enough effect, not every such curve was filed as active;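 also: carbachol stimulus at about its EC50 of 1 µM final; % is scaled to controls: 0 for no effect and ±100 for the full control effect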); details: Jurkat NFAT-bla M1, carbachol, beta-lactamase ratio, 5 h; at 7.69 µM (top of the series) unless noted
Procedure, shortened: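 Jurkat cells with NFAT-driven β-lactamase reporter and co-expressed M1 receptor, stimulated with carbachol (final 1 uM, ~EC50), compound titration, 5 h at 37 °C. CCF4 loaded 1 h at RT; 460/530 nm ratio gave %activity and AC50.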

[17] = target: Cytochrome P450 3A4 (Homo sapiens) (UniProt P08684); assay: qHTS Assay for Inhibitors and Substrates of Cytochrome P450 3A4 (AID 884); details: recombinant CYP3A4, Luciferin-PPXE luminescence; series mostly up to 57.1 µM; also: % is scaled to controls: 0 for no effect and ±100 for the full control effect; nearly all actives have a fitted effect of over 50% in size
Procedure, shortened: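 20 nM human CYP3A4 with 25 uM Luciferin-PPXE (at KM) in 200 mM KPO4, preincubated 10 min with compound; NADPH regeneration started a 60 min RT reaction. Luciferin detected by luminescence, normalized to 57 uM ketoconazole as full inhibition.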

[18] = measured here: cell count channel max response
[19] = measured here: lipid channel max response

CN1CCN(c2ncc3nc(-c4cccs4)c(=O)n(Cc4cccs4)c3n2)CC1
2.92%: max response [7, 18]
-4.19%: max response [7, 19]
active: Potency [2] 15.8 µM
inactive: Potency [1] > 11.4 µM | Potency [3] > 9.22 µM | Potency [4] > 46 µM | Potency [5] | Potency [6] | activity change, negative = inhibition [7] -5.19% | Potency [8] | Potency [9] | Potency [10] | Potency [11]

COc1cccc(Cn2c(=O)c(-c3ccccc3)nc3cnc(N4CCN(C)CC4)nc32)c1
-0.577%: max response [7, 19]
active: Potency [12] 3.16 µM
inactive: Potency [1] > 11.4 µM | Potency [2] | Potency [3] > 9.22 µM | Potency [4] > 46 µM | Potency [5] | Potency [6] | activity change, negative = inhibition [7] -6.14% | Potency [8] | Potency [10] | Potency [11]
6.94%: max response [7, 18]

COc1cccc(-c2ccc3ncnc(NCCN4CCOCC4)c3c2)c1
inactive: activity change, negative = inhibition [13] -12.4% | activity, negative = inhibition [14] -15.6% | Potency [3] > 46 µM | Potency [4] > 46 µM | Potency [15] | activation [12] -14.8% | activity change, negative = inhibition [7] -1.99% | Potency [11]
-14.3%: max response [7, 18]
active: Potency [8] 1.78 µM | Potency [9] 1 µM | Potency [10] 0.631 µM
-15.9%: max response [7, 19]

CN1CCN(c2ncc3nc(-c4cc(F)cc(F)c4)c(=O)n(CCC#N)c3n2)CC1
26.1%: max response [7, 19]
active: Potency [2] 15.8 µM | Potency [12] 3.16 µM
25.2%: max response [7, 18]
inactive: Potency [1] > 11.4 µM | Potency [3] > 9.22 µM | Potency [4] > 46 µM | Potency [15] | Potency [5] | Potency [6] | activity change, negative = inhibition [7] 1.36% | Potency [8] | Potency [9] | Potency [10] | Potency [11]

COCCn1c(=O)c(-c2ccccc2)nc2cnc(N3CCN(C)CC3)nc21
11.4%: max response [7, 18]
16.1%: max response [7, 19]
inactive: Potency [1] > 11.4 µM | activity change, negative = inhibition [13] -12.6% | activity change, negative = inhibition [16] 7.66% | activity, negative = inhibition [14] -8.44% | Potency [3] > 9.22 µM | Potency [4] > 46 µM | Potency [15] | Potency [5] | activity change, negative = inhibition [7] 3.96% | Potency [8] | Potency [9] | Potency [11]

CN1CCN(c2ncc3nc(-c4ccc(Cl)cc4)c(=O)n(Cc4ccc(F)cc4)c3n2)CC1
inactive: Potency [1] > 11.4 µM | Potency [3] > 9.22 µM | Potency [4] > 46 µM | Potency [5] | Potency [17] | activity change, negative = inhibition [7] -1.37% | Potency [8] | Potency [9] | Potency [10] | Potency [11]
active: Potency [2] 31.6 µM | Potency [6] 15.8 µM
10.5%: max response [7, 19]
15.9%: max response [7, 18]
